# In PubChem BioAssay:
# This is one part of the list. Activity calls are given as the source filed them.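 Rule for the calls: active = Primary-screen hit whose thallium flux fell at least 3 control SD below untreated wells in both duplicates, with normal baseline fluorescence; inactive = the rest.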
# Biological target: Inward rectifier potassium channel 2 (Mus musculus) (UniProt P35561)
# Experiment: mouse Kir2.1 channel blockers, retest, confirmation, cell-based, FluxOR thallium flux, duplicate (AID 2032)
# Conditions: Kir2.1-expressing cells, FluxOR thallium flux fluorescence, at 10 µM; active compounds read low
# Sequence of Inward rectifier potassium channel 2 (Mus musculus) (P35561 whole entry, looked up): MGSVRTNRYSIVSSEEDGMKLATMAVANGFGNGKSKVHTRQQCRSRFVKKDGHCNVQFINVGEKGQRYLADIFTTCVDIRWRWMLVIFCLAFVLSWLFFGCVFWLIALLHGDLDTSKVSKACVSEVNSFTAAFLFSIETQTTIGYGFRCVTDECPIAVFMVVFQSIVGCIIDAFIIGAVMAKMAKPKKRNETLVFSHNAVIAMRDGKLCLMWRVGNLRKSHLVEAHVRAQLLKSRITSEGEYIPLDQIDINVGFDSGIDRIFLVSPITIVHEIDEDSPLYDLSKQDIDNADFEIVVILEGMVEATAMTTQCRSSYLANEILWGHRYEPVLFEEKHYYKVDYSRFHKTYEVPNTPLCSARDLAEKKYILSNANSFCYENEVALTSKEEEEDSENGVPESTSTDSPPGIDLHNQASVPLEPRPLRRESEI
SMILES,outcome,"Tl flux remaining, % of negative control (active compounds read low)"
Cc1[nH]n(-c2cccc(Cl)c2)c(=O)c1/C=N/n1c(C)nc2ccccc2c1=O,inactive,–
Cc1[nH][nH]c(=O)c1C(c1ccc(-c2ccc(Cl)cc2)o1)c1c(C)[nH][nH]c1=O,inactive,–
O=C(NCc1ccc2c(c1)OCO2)C12CC3CC(CC(C3)C1)C2,inactive,–
CCn1c(O)c(N=NC2=NC(=O)CS2)c2cc(C)ccc21,inactive,–
Cc1cccc(NC(=O)CSC(N)=O)c1C,inactive,–
O=C(NCc1ccc2c(c1)OCO2)c1ccc(Cl)s1,inactive,–
Cc1ccc(NC(=O)C2CC2c2ccccc2)cc1 (centres undefined),inactive,–
N#Cc1c(-c2ccccc2)nc(SCc2cccc(C(F)(F)F)c2)[nH]c1=O,inactive,–
O=C(NC(Nc1nc2ccc([N+](=O)[O-])cc2s1)(C(F)(F)F)C(F)(F)F)c1ccccc1,inactive,–
CCn1c2ccccc2c2cc(NC(=O)CNC)ccc21,–,44% (active)
CCOC(=O)c1c(NC(=S)NC)sc2c1CCCC2,inactive,–
Cc1cccc(NC(=O)c2nc(S(=O)(=O)Cc3ccccc3)ncc2Cl)c1,inactive,–
CC(NC(=O)Nc1ccccc1)c1ccccc1 (centres undefined),inactive,–
CC(=O)N(C1=C(Cl)C(=O)c2ccccc2C1=O)c1ccc(C(=O)O)cc1,inactive,–
Cc1ccc(/C=N/NC(=O)c2cc3ccccc3cc2O)o1,inactive,–
CSc1nnc(NC(=O)c2nc(S(=O)(=O)Cc3ccc(C)cc3)ncc2Cl)s1,inactive,–
CC1=C/C(=N\OS(=O)(=O)c2ccccc2)C=CC1=O,inactive,–
O=C(Nc1ccc(Oc2ccccc2)cc1)c1ccco1,inactive,–
C/C(=N\NC(=O)c1ccoc1C)c1ccccc1O,inactive,–
CCc1ccc(NC(=O)C(=O)NNC(=O)c2cccs2)cc1,inactive,–

SMILES,outcome,"Tl flux remaining, % of negative control (active compounds read low)"
COc1cccc(NC(=O)C2C(c3ccccc3)C2(Cl)Cl)c1 (centres undefined),inactive,–
CS(=O)(=O)c1sc(C(=O)NC(=S)Nc2ccc(OC(F)(F)F)cc2)c2c1C=CCC2,inactive,–
CCOC(=O)c1sc(=S)n2c1[nH]c(=O)c1ccc(C(=O)OC)cc12,inactive,–
N=c1c2c(-c3ccccc3)c(-c3ccccc3)n(Cc3ccccc3)c2ncn1CCCO,–,37% (active)
CCCc1nc2sc3c(c2c(=O)n1NC(=O)CCCl)CCCC3,inactive,–
CCc1ccc(-c2nn(-c3ccccc3)cc2CSC(=N)N)cc1,–,33.5% (active)
CCn1c(=S)[nH]c2sc3c(c2c1=O)CCCCC3,inactive,–
S=C(NCc1ccc(Cl)cc1)NC12CC3CC(CC(C3)C1)C2,inactive,–
COc1ccc(NC(=O)/C(Cl)=C(/Cl)S(=O)Cc2ccc(C)cc2)cn1 (centres undefined),inactive,–
CCC1(C)Cc2c(sc3nnn(CC(=O)Nc4ccc(Cl)cc4)c(=O)c23)CO1 (centres undefined),inactive,–
FC(F)(F)c1cccc(NC(=S)Nc2cccc(Cl)c2)c1,inactive,–
COc1ccc(C(=O)Nc2ncc3c(n2)-c2ccccc2CC3)cc1,inactive,–
CC(NC(=O)Nc1cccc([N+](=O)[O-])c1)c1ccc2c(c1)OCO2 (centres undefined),inactive,–
Cc1ccc2nc(C)c3c(c2c1)N(c1ccccc1)CC3,–,27.5% (active)
CCn1cc(CN2CCC(C(=O)Nc3cccc(-c4cccc(Cl)c4)c3)CC2)cn1,–,55% (active)
Oc1c(Cl)cc(Cl)cc1/C=N/c1ncn[nH]1,inactive,–
Cc1cc2oc3ccc(NCCC4CCCN4C)cc3c(=O)c2cc1C (centres undefined),inactive,–
CCC1(C)Cc2c(sc3[nH]c(=S)n(Cc4ccccc4)c(=O)c23)CO1 (centres undefined),inactive,–
Cc1cccc(NC(=S)NC(=O)c2ccc(Br)o2)c1,inactive,–
